The record followed here is PubChem BioAssay AID602365 (National Center for Advancing Translational Sciences (NCATS), 2012).

Results filed as inconclusive are left out. Calls of active or inactive are those of the source. The call rests on the fitted dose curve; in most records, active means well fitted inhibition curve with a large enough effect; inconclusive means small, poorly fitted or top-dose-only effect; inactive means flat fitted curve, though single readings scatter.

The assay deals with Luciferin 4-monooxygenase (Photinus pyralis) (UniProt P08659). In words: FLuc inhibitory activity for the follow-up compounds in a biochemical assay with 1mM D-luciferin. The conditions noted are these: purified FLuc, luminescence; series mostly up to 57.5 µM; activity change, negative = inhibition: at the top concentration. The text has this: NCGC Assay Overview: Firefly (Photinus pyralis) luciferase is one of the most commonly used transcriptional reporters. It is considered one of the more dynamically responsive reporters - that is, responsive to changes in reporter transcription - as it requires no post-translational modifications and is enzymatically active directly after protein synthesis (Wood, 1998). With no endogenous expression in mammalian cells and without the requirement of external excitation, it offers very little background signal, thus generally providing excellent signal to background for most assays. Previous profiling work to determine the prevalence of compounds that affect FLuc enzymatic activity (PubChem AID 411) identified that ~3% of the MLSMR library (then at ~72K) inhibited FLuc. […] Of the compounds identified in this profile that inhibited FLuc, 151 compounds were selected for further analysis, in an effort to better understand their mode of inhibiting FLuc. The assay described here was to determine the activity of the compounds in a FLuc assay that contained a KM concentration of ATP and a high concentration (1mM) of D-luciferin.
Chain of Luciferin 4-monooxygenase (Photinus pyralis) (P08659 whole entry, looked up): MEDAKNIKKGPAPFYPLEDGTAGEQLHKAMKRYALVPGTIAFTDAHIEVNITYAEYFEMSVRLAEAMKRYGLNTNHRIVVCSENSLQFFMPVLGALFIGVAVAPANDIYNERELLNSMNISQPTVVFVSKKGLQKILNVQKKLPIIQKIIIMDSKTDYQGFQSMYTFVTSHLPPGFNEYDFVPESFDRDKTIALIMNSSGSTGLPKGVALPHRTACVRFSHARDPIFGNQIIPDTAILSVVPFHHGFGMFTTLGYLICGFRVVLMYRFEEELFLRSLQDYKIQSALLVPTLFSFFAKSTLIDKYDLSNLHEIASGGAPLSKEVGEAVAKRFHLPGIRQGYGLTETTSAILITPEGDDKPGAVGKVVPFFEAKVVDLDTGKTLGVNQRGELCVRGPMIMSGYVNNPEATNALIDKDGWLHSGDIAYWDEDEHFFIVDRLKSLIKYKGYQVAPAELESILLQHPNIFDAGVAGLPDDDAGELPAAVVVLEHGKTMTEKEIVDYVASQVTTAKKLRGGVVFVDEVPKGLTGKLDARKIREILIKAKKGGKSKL
NCGC Assay Protocol Summary: Reagents: 50mM Tris acetate, pH 7.5; 10mM Mg acetate; 1mM D-luciferin (Sigma #L9504); 10uM ATP; 0.01% Tween-20; 0.05% BSA; 10nM P. pyralis luciferase (Sigma #L9506) Control compounds used were two known firefly luciferase inhibitors (3-(5-(3-chlorophenyl)-1,2,4-oxadiazol-3-yl)benzoic acid and 5-(2-fluorophenyl)-3-phenyl-1,2,4-oxadiazole), and DMSO. Three microliters containing firefly luciferase substrates in buffer (final concentrations: 50mM Tris acetate, pH 7.5, 10mM Mg acetate, 0.01% Tween-20, 0.05% BSA, 1mM D-luciferin, 10uM ATP) are dispensed into each well of a Greiner white, solid-bottom 1536-well format plate using a flying reagent dispenser (FRD). These assay plates were then treated with 23nL of compound or DMSO using a Kalypsys pin tool, which allows for delivery of a 12-point intraplate titration of each compound to the assay plate (quantitative HTS), with a final compound concentrations ranging from approximately ~60uM to 0.3nM. One microliter of firefly luciferase in […] Tris-acetate buffer was then delivered by FRD to each well for a final enzyme concentration of 10nM. Luciferase activity was then measured using a ViewLux CCD imager (PerkinElmer), with an average exposure time of 2-30 seconds (2X binning, medium/high gain).
In the case of `Cc1ccc(C(=O)Nc2ccc(C(=O)O)cc2)cc1S(=O)(=O)Nc1ccccc1`, the “activity change, negative = inhibition” value is 2.27% (inactive). For the compound `COc1ccc2nc(NC(=O)c3ccc([N+](=O)[O-])o3)sc2c1`, the Potency was 5.8 µM (active). As to `O=C(Cc1ccc(Cl)cc1)Nc1cccc(C(=O)Nc2ccccc2C(=O)O)c1`, the Potency was 36.6 µM (active). With `Cc1ccc(C(=O)Nc2ccc(C(=O)O)cc2)cc1S(=O)(=O)NCc1ccccc1`, the “activity change, negative = inhibition” value is -15.4% (inactive). With `Nc1ccc2nc(-c3ccc(O)cc3)sc2c1`, the Potency was 1.3 µM (active). `O=C(Nc1ccccc1-c1nc2ccccc2s1)c1ccc(Br)o1`: the “activity change, negative = inhibition” value was -0.997% (inactive).

Regarding `CCOc1c(Cl)cc(C(=O)Nc2ccccc2C(=O)O)cc1Cl`, the Potency is 16.3 µM (active). On the same count and under the same terms, with `Cc1c(NS(C)(=O)=O)cccc1-c1nc2ccccc2s1` the figure was 16.3 µM (active).

`O=C(O)c1cccc(NC(=O)c2ccccc2NC(=O)c2ccco2)c1`: the “activity change, negative = inhibition” value was -17.2% (inactive).

`O=C(O)c1ccc(NC(=O)c2cccc(C(=O)Nc3ccc(C(=O)O)cc3)c2)cc1`: the “activity change, negative = inhibition” value is -16.3% (inactive). Consider `COc1ccc(-c2cccc(C(=O)Nc3cccc(C(=O)O)c3)c2)cc1`, for which the Potency is 18.3 µM (active).

As for `O=C(Nc1ccccc1C(=O)O)c1cc(S(=O)(=O)Nc2ccccc2)ccc1Cl`, the “activity change, negative = inhibition” value was -12.9% (inactive). With `CC(=O)Oc1ccc(C(=O)Nc2ccccc2C(=O)Nc2ccc(C(=O)O)cc2)cc1`, the Potency is 18.3 µM (active). As to `COc1c(C)cccc1C(=O)Nc1ccc(-c2nc3ccccc3s2)c(Cl)c1`, the “activity change, negative = inhibition” value was -4.07% (inactive). On the same count and under the same terms, with `CC(C)(C)NC(=O)c1ccccc1-c1nc2ccccc2s1` the figure was -9.2% (inactive). As for `Cc1c(NC(=O)C(C)(C)C)cccc1-c1nc2ccccc2s1`, the Potency was 10.3 µM (active). Take `COc1ccc2nc(NC(=O)c3ccco3)sc2c1`: the Potency is 3.26 µM (active). On the same count and under the same terms, with `Cc1ccc(C(=O)Nc2ccccc2C(=O)O)cc1S(=O)(=O)N1CCCCCC1` the figure was 5.17 µM (active); with `CCOc1ccc2nc(NC(=O)Cc3cccs3)sc2c1`, 18.3 µM (active). As to `O=C(Nc1ccccc1C(=O)O)c1cc(S(=O)(=O)NCc2ccccc2)ccc1Cl`, the “activity change, negative = inhibition” value is -4.2% (inactive).

Take `Cc1ccc(C(=O)O/N=C(\N)c2ccccn2)c(Cl)c1`: the Potency was 0.0919 µM (active).

Take `Cc1ccc(S(=O)(=O)N2CCN(C(=O)c3ccccc3-c3nc4ccccc4s3)CC2)c(C)c1`: the “activity change, negative = inhibition” value was -5.01% (inactive). As for `O=C(Nc1ccccc1C(=O)O)c1cc(S(=O)(=O)Nc2cccc(F)c2)ccc1Cl`, the “activity change, negative = inhibition” value was -13.3% (inactive). Consider `CC(C)CC(=O)Nc1cccc(C(=O)Nc2ccccc2C(=O)O)c1`, for which the Potency is 23.1 µM (active). Still for that read-out and setting: the same measure for `CC(C)C(=O)Nc1cccc(C(=O)Nc2ccccc2C(=O)O)c1`: 18.3 µM (active); for `Cc1ccc2sc(-c3ccc(N)cc3)nc2c1`: 0.517 µM (active). Take `CC(C)(C)C(=O)Nc1ccc(-c2nc3ccccc3s2)cc1`: the Potency is 0.0411 µM (active). With `CCOc1ccc2nc(NC(=O)c3ccccn3)sc2c1`, the Potency was 2.06 µM (active). As to `O=C(Nc1c(Cl)cc(Cl)cc1-c1nc2ccccc2s1)c1ccc(Br)o1`, the “activity change, negative = inhibition” value was -2.74% (inactive). Turning to `COc1ccc2nc(NC(=O)Cc3cccs3)sc2c1`, the Potency was 13 µM (active). Consider `Cc1c(C)c2ccc(OCC(=O)Nc3ccccn3)c(C)c2oc1=O`, for which the Potency is 0.0919 µM (active).

In the case of `O=C(Nc1ccccc1C(=O)Nc1ccccc1C(=O)O)c1ccccc1`, the Potency was 20.6 µM (active).

Regarding `COc1ccc2nc(NC(=O)c3cnccn3)sc2c1`, the Potency was 6.51 µM (active). For the compound `CCOc1ccc(C(=O)Nc2cccc(C(=O)O)c2)cc1Cl`, the Potency is 6.51 µM (active). As to `c1ccc2sc(-c3ccc4c(c3)OCO4)nc2c1`, the Potency was 1.3 µM (active). Same read-out and setting: with `Cc1ccc(C(=O)O/N=C(\N)c2ccccn2)cc1` the figure was 0.183 µM (active). Consider `COc1ccc(-c2nc3ccccc3s2)cc1NC(=O)c1ccc(F)cc1`, for which the “activity change, negative = inhibition” value is 2.39% (inactive). In the case of `O=C(Nc1ccccc1C(=O)O)c1ccccc1`, the “activity change, negative = inhibition” value was -19.5% (inactive).

On to `O=C(Nc1ccccc1C(=O)O)c1cccc(NC(=O)c2ccccc2Cl)c1`, for which the Potency was 36.6 µM (active). For the compound `O=C(Cc1ccccc1)Nc1ccccc1C(=O)Nc1ccc(C(=O)O)cc1`, the “activity change, negative = inhibition” value was -0.0902% (inactive).
